Pf Dd2 inh = Plasmodium falciparum Dd2 growth inhibition. Potency, µM (highest dose often 28.9 µM), for inactives: top-dose activity, negative = inhibition, hits mostly inhibitors. 120,000 tested, 4.3% active. P. falciparum Dd2 growth, SYBR Green, 72 h; active means well fitted inhibition curve with a large enough effect;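 further: plate controls were DMSO vehicle for no effect and reference drug for full effect; nearly all actives have a fitted effect of over 65% in size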
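Readout: SYBR Green fluorescence, 485 nm excitation, 535 nm emission, after ~16 h lysis at 37C. Before that, Dd2-infected red cells (2.5% hematocrit) grew 72 h with compound, 29 uM top final concentration.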
Active calls of the source: *; i = inactive; [ ] = dose if it differs, or a comment. Many of the other results were omitted from the sample, so hits are more common in it than they were. Potency means the concentration at half of the fitted maximal effect.

SMILES	Pf Dd2 inh
COc1ccc(C2Cn3nnc(C(=O)N4CCC(C(=O)NC5CCCCC5)CC4)c3CO2)cc1 (stereo not given)	26%
Cc1ccc(N2CC(NC(=O)c3ccc(S(=O)(=O)N4CCOCC4)cc3)CC2=O)cc1 (stereo not given)	i
O[C@@H]1C[C@@H](c2nc(-c3ccncc3)no2)N(Cc2ccccc2)C1	-21%[44.1 µM]
COc1cc2c(cc1OC)C(CNC(=O)c1ccc(C)cc1)N(C(=O)NC(C)C)CC2 (stereo not given)	-2%
COc1nccc(N2CCC(CC(=O)N(C)CCCc3c(C)nn(C)c3C)CC2)n1	i
Cc1nc2ncccn2c1C(=O)N1CCC(=O)N(CC2CC2)C(C(C)C)C1 (stereo not given)	12%
CCCOc1ccc(C2c3c(oc4ccccc4c3=O)C(=O)N2c2ccc(C)cn2)cc1OCC (stereo not given)	43%
O=C(CSc1c2c(nc3cc(Cl)ccc13)CCCC2)N1CCN(c2ccccc2)CC1	11µM*
CCC1c2nccn2CCCN1C(=O)c1c(C)noc1C (stereo not given)	-3%
COc1ccc(-n2c(C(C)NC(=O)OCc3ccccc3)nc3cccnc32)cc1 (stereo not given)	-8%
CC(C)CNC(=O)CC1Sc2ncccc2N(CC(C)C)C1=O (stereo not given)	i
CCOC(=O)CC1COCCN1C(=O)c1cn(CCCc2ccccc2)nn1 (stereo not given)	-3%
Cc1ccc(N2CCN(C(=O)c3cnn(-c4ccc(C)c(C)c4)c3C3CCNCC3)CC2)c(C)c1	5.6µM*
O=C1CCN(C(=O)[C@@H](Cc2ccccc2)NC(=O)c2ccoc2)CCOCCN1	-19%
CN(C(=O)CSc1nnc(-c2ccc([N+](=O)[O-])cc2)o1)C1CCCCC1	23%
COc1ccc(C(=O)N2CCC(c3noc(-c4cccnc4)n3)C2)cn1 (stereo not given)	18%[5.79 µM]
CCC(O)c1cc2c(cc1NC(=O)c1cccc(Br)c1)OCCO2 (stereo not given)	11µM*
CC(=O)N1CCC(C(=O)N2CC(c3nc(CCOc4cccc(C)c4)no3)C2)CC1	17%
CCCn1ccc2oc(C)c(C(=O)N3CCN(c4ccc(F)cc4)CC3)c2c1=O	-13%
CCN(CC)c1cc(CCC(=O)N(C)CCc2ccncc2)ccn1	-14%
Cc1ccc(Cn2c(C3CCN(C(=O)c4cccc(Cl)c4)CC3)n[nH]c2=O)cc1	0%
O=C1CN(C(=O)c2cccc(C(F)(F)F)c2)CC(OCc2cccnc2)CN1CC1CCOCC1 (stereo not given)	-10%
Cc1ccc2c(C(=O)N3CCOCC3)cc(NC(=O)C3CCC3)cc2n1	-3%
Cc1nccn1-c1ccc(NC(=O)C2CCCN(c3ncccc3C#N)C2)cc1 (stereo not given)	-26%
CN(C)[C@@H]1C[C@H](Cn2cc(C3CC3)nn2)[C@@H](O)[C@H]1O	-9%[44.1 µM]
SMILES	Pf Dd2 inh
COc1ccc(CN2C(=O)[C@@H]3C[C@@H](CN3C3CCCC3)Oc3ccccc32)cc1	10µM*
Cc1cccc(CSc2nc3cccnc3n2Cc2ccc(C(=O)NCc3cccs3)cc2)c1	i
CSc1cccc(NC(=O)O[C@@H]2CC[C@]3(C)C(CC[C@@H](O)[C@H]3CC(=O)N3CCCC3)[C@]2(C)CO)c1 (stereo not given in full)	5µM*
COC(=O)[C@@H]1Cc2c([nH]c3ccccc23)[C@H]2C[C@H](NCCO)C[C@@H](c3ccccc3)N21	i
COc1ncccc1CN(Cc1cccnc1OC)C[C@H]1COCc2nc3ccc(C)cc3n21	4.5µM*
Cc1nc(CCNC(=O)C2CNCCO2)sc1C (stereo not given)	-19%
COC1CCCOC12CCN(C(=O)c1ccc3n[nH]nc3c1)CC2 (stereo not given)	-4%
O=C1NCCC[C@@H]1NC(=O)[C@@H]1CN(C(=O)C2CCNCC2)CCN1C(=O)c1ccccc1	-22%
COCCNC(=O)C[C@@H]1C[C@H]2O[C@H](CNCc3ccccc3C(F)(F)F)[C@@H](O)[C@H]2O1	-19%[44.1 µM]
O=C1NC2(CCN(CC3CCCC3)CC2)COc2ccccc21	-10%[44.1 µM]
Cc1ccc(-c2ccc3nnc(CNC(=O)c4ccc(C)cc4C)n3n2)cc1	0%
Cc1ncoc1C(=O)N1CCC(C2CCN(S(C)(=O)=O)CC2)C1 (stereo not given)	-12%
OC[C@@H]1CNC[C@H]1C1CCN(CC2CCCCC2)CC1	51%
Cc1ncsc1CN1CCC(C(=O)N2CCCCCCNC(=O)CC2)CC1	2%
COc1ccc(CC(=O)N2CCc3cc(OC)c(OC)cc3C2COc2cc(C)cc(C)c2)cc1OC (stereo not given)	4µM*
Cn1nc(NC(=O)C2CCS(=O)(=O)C2)c2c(Oc3cccnc3)cccc21 (stereo not given)	-14%
O=C1NC2(CCN(C(=O)Cc3ccccc3)C2)OCc2ccccc21 (stereo not given)	i
CN(C)c1cccc(C(=O)NC2CCCN(c3cc(-c4ccccc4)[nH]n3)C2)c1 (stereo not given)	-1%
O=C(N1CCC(c2nc(C3CCOCC3)no2)C1)C1(c2ccccc2)CC1 (stereo not given)	9%
NCC(=O)N1Cc2ccccc2CC2(CCCN(CC3CCCC3)C2)C1 (stereo not given)	7.9µM*
CS(=O)(=O)N1CCC2(CC1)CN(Cc1ccncc1)Cc1ccccc1O2	14%
CCOC(=O)c1cc(-c2ccccc2)n(CCC(=O)NCc2ccccc2Cl)c1C	i
CCOC(=O)CC(NC(=O)CCc1c(C)nc2c(c(C)nn2-c2ccc(C)c(C)c2)c1C)c1ccc(C)cc1 (stereo not given)	4.5µM*
O=C(NCCN1CCCCC1)c1ccc(-c2ccc(N3CCCCC3)nc2)cc1	-17%
CCc1ccccc1N1CC(c2nc3ccccc3n2CCCCOc2ccccc2OC)CC1=O (stereo not given)	-11%
SMILES	Pf Dd2 inh
Fc1ccc(CN2CCCC3(CC(c4cccc(C(F)(F)F)c4)=NO3)C2)cc1 (stereo not given)	-16%
O=C(C1CN(c2ccccc2)C(=O)N1)N1CCCC1 (stereo not given)	17%[44.1 µM]
CC(=O)N1CCC(Oc2ccccc2-c2nc(-c3ccccc3)no2)C1 (stereo not given)	i
O=C(c1ccc(C(F)(F)F)cc1)N1CCC2(C1)C(=NC1CCCCC1)NC(=O)N2c1cc(F)cc(F)c1 (stereo not given)	8.9µM*
CC(C)(C)C(=O)N[C@H]1C[C@@H](Cc2cc(COc3ccccc3)on2)C1(C)C	-7%[44.1 µM]
COc1cccc(NC(=O)[C@@H]2C[C@H](c3ccc(F)cc3)N(Cc3csc(C)n3)C2)c1	-4%[44.1 µM]
Cc1ccsc1CN(Cc1ccco1)c1cnc(S(C)(=O)=O)nc1C(=O)Nc1ccc(Cl)cc1	4.5µM*
CCOc1ccc(C(=O)c2cn(Cc3ccc(OC)cc3)c3cc(OC)c(OC)cc3c2=O)cc1	10µM*
Cc1nonc1CN(C)C(=O)CC(c1ccccc1)c1ccc2c(c1)OCO2 (stereo not given)	-10%
N#C/C(=C/c1cn(Cc2ccccc2Cl)c2ccccc12)C(=O)Nc1cccc(Cl)c1	i
COc1ccc(S(=O)(=O)NC[C@@H]2C=C(C)[C@H](CC(=O)NCc3ccc(C#N)cc3)C[C@H]2C(C)C)cc1	-4%
Cc1noc(C)c1CC(=O)NCCc1noc(C2CC2)n1	-6%
CCCNC(=O)CC(c1ccc(OC)c(OC)c1)c1c[nH]c2c(CC)cccc12 (stereo not given)	-11%

Screens from PubChem.
